Source: PubChem BioAssay
Active and inactive are the calls of the source.

Columns and labels:
[1] = molecular target: Albumin (Bos taurus) (UniProt P02769); assay: bovine serum albumin binders on microarray, profiling panel, artefact control for SMM control protein annotation, biochemical, small-molecule microarray, Alexa647 label, 635/667 nm fluorescence (AID 1118); conditions: BSA-A647 binding, fluorescence 635 nm, higher = more signal;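 further: score merges 667 nm emission intensity and signal-to-noise per printed compound spot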
[2] = small-molecule microarray binders of probe aXIP, primary screen, biochemical, NeuroSMM set, 635/667 nm fluorescence (AID 1119); conditions: higher = more signal, called active from +8 up or from −8 down;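 further: probe is the protein aXip251-270 applied at 1 µg/mL to compound-printed slides; binding of probe to printed compounds measured as 667 nm fluorescence plus signal to noise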
[3] = small-molecule binders of probe aNOTCH3, primary screen, biochemical, small-molecule microarray, 635/667 nm fluorescence (AID 1120); conditions: higher = more signal;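 further: probe is a biotin-tagged antibody raised against NOTCH3 rather than NOTCH3 protein; score merges spot fluorescence near 667 nm with spot signal to noise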
[4] = small-molecule binders of probe aNOTCH2, primary screen, biochemical, small-molecule microarray, 635/667 nm fluorescence (AID 1121); conditions: higher = more signal;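 further: score merges feature fluorescence read at 667 nm with its signal to noise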
[5] = molecular target: Carbonic anhydrase 2 (Homo sapiens) (UniProt P00918); assay: CAII small-molecule binders, profiling panel, biochemical, small-molecule microarray, Alexa647-labelled CAII (AID 1122); conditions: CAII-A647 binding fluorescence, higher = more signal
[6] = COS7 lysate on small-molecule microarray, probe aHis, 635 nm (AID 1123); conditions: COS7 cell lysate, fluorescence, higher = more signal;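 further: z-score combines 667nm fluorescence intensity with signal-to-noise per printed compound spot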
[7] = compound binding in COS7 lysate, probe aLAP1, primary screen, cell lysate, small-molecule microarray (AID 1124); conditions: probe aLAP1, fluorescence, higher = more signal;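 further: lysate comes from COS7 cells expressing LAP1 and is applied at 0.3 µg/mL; score merges spot fluorescence near 667 nm with signal-to-noise over triplicate slides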
[8] = system: Sam68 (KHDRBS1); assay: Sam68 small-molecule binders, primary screen, biochemical, small-molecule microarray, 635 nm fluorescence (AID 1125); conditions: small-molecule microarray binding, higher = more signal;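 further: score merges 667 nm channel intensity with signal to noise over triplicate slides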
[9] = system: Chordin-like protein 2 (CHRDL2); assay: CHRDL2 small-molecule binders, primary screen, biochemical, small-molecule microarray, 635 nm fluorescence (AID 1126); conditions: small-molecule microarray binding, fluorescence 635 nm; higher = more signal;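 further: printed compound slides probed with Chrdl2 protein at 4 µg/mL for 1 h at 4 C; score merges 667 nm emission intensity with signal to noise over three replicate slides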
[10] = molecular target: Concanavalin-A (Canavalia ensiformis) (UniProt P02866); assay: ConA small-molecule binders, primary screen, artefact control for SMM control protein annotation, biochemical, small-molecule microarray, Alexa647 label, 635 nm (AID 1127); conditions: ConA-A647 binding fluorescence, higher = more signal;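 further: z combines 667 nm emission intensity with signal-to-noise across three replicate slides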
Chain of Concanavalin-A (Canavalia ensiformis) (P02866 whole entry, looked up): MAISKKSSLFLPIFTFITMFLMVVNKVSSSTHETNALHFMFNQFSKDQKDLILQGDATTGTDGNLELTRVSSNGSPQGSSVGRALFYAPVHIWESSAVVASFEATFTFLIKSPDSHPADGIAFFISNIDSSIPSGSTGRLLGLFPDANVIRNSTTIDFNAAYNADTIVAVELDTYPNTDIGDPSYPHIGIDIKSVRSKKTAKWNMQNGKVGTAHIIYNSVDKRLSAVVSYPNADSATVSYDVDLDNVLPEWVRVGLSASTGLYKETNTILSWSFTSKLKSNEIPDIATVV

Chain of Albumin (Bos taurus) (P02769 whole entry, looked up): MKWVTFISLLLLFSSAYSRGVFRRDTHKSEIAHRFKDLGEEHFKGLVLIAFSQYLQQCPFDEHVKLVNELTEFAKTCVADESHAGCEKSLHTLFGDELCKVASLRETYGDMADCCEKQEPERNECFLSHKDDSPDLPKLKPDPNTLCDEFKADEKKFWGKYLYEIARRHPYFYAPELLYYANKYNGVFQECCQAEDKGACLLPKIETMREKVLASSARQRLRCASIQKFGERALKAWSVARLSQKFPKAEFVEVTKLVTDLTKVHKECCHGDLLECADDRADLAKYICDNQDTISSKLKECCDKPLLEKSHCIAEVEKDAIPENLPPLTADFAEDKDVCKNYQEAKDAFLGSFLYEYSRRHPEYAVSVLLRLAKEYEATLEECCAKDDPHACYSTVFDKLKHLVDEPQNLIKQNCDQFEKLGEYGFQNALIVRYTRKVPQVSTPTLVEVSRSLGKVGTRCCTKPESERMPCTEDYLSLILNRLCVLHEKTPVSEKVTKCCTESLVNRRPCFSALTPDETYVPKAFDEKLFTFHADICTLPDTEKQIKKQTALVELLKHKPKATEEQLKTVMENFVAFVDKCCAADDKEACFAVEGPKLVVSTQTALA

Structure (SMILES) | composite z-score [1] | composite Z-score [2] | composite z-score [3] | composite z-score [4] | composite z-score [5] | composite z-score [6] | composite z-score [7] | composite z-score [8] | composite z-score [9] | composite z-score [10]
COc1ccc([Si](C)(C)[C@H]2[C@H](CC(=O)N3CCC[C@H]3CO)O[C@@]3(C(=O)N(Cc4cccc(N5C(=O)COc6ccccc65)c4)c4ccccc43)[C@@H]2C)cc1 | 0.34 | 0.33 (inactive) | 0.0293 | -0.0556 | 0.437 | 2.38 | 0.125 | 1.26 | 0.959 | 0.997
C[C@@H]1C=CCC(=O)OC[C@H](C)C(=O)N[C@@H](C)C(=O)OC1 | -0.171 | 0.215 (inactive) | -0.0647 | -0.144 | -0.385 | -0.466 | 0.369 | 0.175 | 0.71 | 0.155
CO[C@H]1COC(=O)[C@@H]2CCCN2C(=O)[C@@H](C)COC(=O)CC=C[C@@H]1C | -0.414 | -0.275 (inactive) | -0.0647 | -0.0907 | -0.329 | -0.641 | 0.359 | 0.474 | 1.4 | 0.75
CCN1C(=O)[C@H]2[C@H]3[C@H](O)[C@H](O)CC(=NO[C@@H]4O[C@H](CO)[C@@H](O)[C@H](O)[C@H]4O)[C@@H]3CC[C@H]2C1=O | -0.647 | 0.103 (inactive) | -0.213 | -0.203 | -0.12 | -1.22 | -0.378 | -1.5 | -0.229 | -1.14
CC(C)=CCCC(C)=CCON=C1[C@H]2CCn3c(=O)n(Cc4cc5c(cc4Cl)OCO5)c(=O)n3[C@H]2[C@H](O)[C@@H]2O[C@H]12 | -0.0415 | -0.116 (inactive) | 0.204 | -0.131 | -0.158 | -0.605 | 0.0561 | -0.218 | 1.08 | 0.598
CC1CC/C=C\[C@H]2OC34C=CCN(Cn5nnc6ccccc65)C(=O)[C@H]3N(CCO)C(=O)[C@@H]4C2C(=O)O1 (stereo not given in full) | 1.13 | 1.12 (inactive) | -0.319 | -0.15 | 0.942 | 2.59 | 1.06 | 0.0381 | -1.62 | -0.903
C[C@H]1Cc2c(-c3ccccc3)nc3c(c2CO1)CN(CCOc1ccccc1)CC3 | 0.68 | -0.2 (inactive) | 0.0667 | -0.112 | 0.352 | 0.71 | 0.292 | 1.3 | 0.521 | 0.993
CC(C)C[C@@H]1NC(=O)[C@H]2C[C@@H](C(=O)NCCCCCCN(C)C)[C@@H](c3cccc(OCCO)c3)N2C1=O | -0.615 | 2.07 (inactive) | 0.16 | -0.153 | 0.557 | 2.81 | 1.44 | 1.31 | 1.47 | 1.09
COc1ccc(O[C@H]2C=C[C@@H](c3ccccc3)O[C@@H]2COC(=O)CCC(C)=NO[C@@H](C)c2cc(-c3c(C)cc(C)cc3C)no2)cc1 | -0.0567 | -0.314 (inactive) | -0.187 | -0.153 | -0.505 | -0.451 | -0.522 | -0.822 | -0.654 | -1.63
CCN(CC)c1ccc(N2CC=CC34O[C@@H]5/C=C\CCC(C)OC(=O)C5[C@H]3C(=O)N(CCCO)[C@@H]4C2=O)cc1 (stereo not given in full) | -0.909 | 0.589 (inactive) | -0.185 | -0.189 | 0.868 | -0.368 | -0.0197 | -0.383 | -0.618 | -0.608
CC(=O)OC[C@H]1O[C@H](CCON=C[C@@H](C)[C@H](OCc2ccccc2)C(C)C)C=C[C@@H]1OC(C)=O | 0.0841 | -0.313 (inactive) | 0.214 | -0.0716 | -0.249 | -0.039 | 0.148 | 0.997 | 0.755 | 0.0066
COC(=O)[C@H](C)NC(=O)CCC1CC(OC(=O)NCCc2ccc(F)cc2)CC2(CCCC(COC(=O)NCC(c3ccccc3)c3ccccc3)O2)O1 (stereo not given in full) | 0.675 | 0.269 (inactive) | -0.0932 | -0.1 | 0.343 | 1.44 | 0.031 | 1.22 | 0.17 | 0.714
CC(=O)OC[C@H]1O[C@H](C#CCCCc2ccccc2)C=C[C@@H]1OC(C)=O | 0.495 | 0.0117 (inactive) | -0.0647 | -0.0772 | -0.155 | 0.622 | 0.46 | 0.459 | 0.192 | -0.077
[N-]=[N+]=NCc1ccccc1[C@@H]1OC(c2ccc(OCCCO)cc2)=N[C@]1(Cc1ccccc1)C(=O)N1CCOCC1 | 0.923 | 0.0976 (inactive) | 0.387 | 0.34 | 0.514 | 3.06 | 0.827 | 1.32 | 0.766 | 1.16
O=C1[C@H]2[C@H]3[C@H](O)[C@H](O)CC(=NO[C@@H]4O[C@H](CO)[C@@H](O)[C@H](O)[C@H]4O)[C@@H]3CC[C@H]2C(=O)N1c1ccc(F)cc1F | 0.241 | -0.836 (inactive) | -0.0612 | -0.104 | -0.0947 | -0.0596 | 0 | 0.465 | 0.426 | 0.262
C=C(/C(=C/C[C@H](OC(C)=O)c1ccc(OCCO)cc1)c1cnc2ccccc2c1)C(C)C | -0.154 | -0.229 (inactive) | 0.0418 | -0.146 | 0.885 | 0.575 | -0.315 | 1.3 | 1.2 | 1.09
CC(CCN1CCc2nc(-c3ccccc3)c(-c3ccccc3)cc2C1)=NOC[C@@H](C)[C@H](OCc1ccccc1)C(C)C | 0.474 | -0.193 (inactive) | 0.0375 | -0.177 | -0.0642 | 0.271 | -0.2 | -1.19 | -1.11 | -0.198

Structure (SMILES) | composite z-score [1] | composite Z-score [2] | composite z-score [3] | composite z-score [4] | composite z-score [5] | composite z-score [6] | composite z-score [7] | composite z-score [8] | composite z-score [9] | composite z-score [10]
CCOC(=O)NN=C1C[C@@H](O)[C@@H](O)[C@@H]2[C@@H]3C(=O)N(C4CCCCC4)C(=O)[C@@H]3CC[C@H]12 | 0.801 | -0.0662 (inactive) | 0.0242 | -0.037 | -0.0418 | 0.387 | 0.16 | 0.458 | 0.0341 | 0.357
CC(C)[Si]1(C(C)C)O[C@@H](c2ccccc2)c2cc(C3CC3)nc(-c3ccccc3)c21 | 0.23 | -0.773 (inactive) | -0.16 | -0.102 | -0.169 | 0.423 | 0.202 | -0.308 | 0.324 | -0.77
CO[C@H]1O[C@H](CO)[C@@H](OC(=O)Nc2ccc(C#N)cc2)[C@H](OC(=O)c2cc3ccccc3[nH]2)[C@H]1OC(=O)c1cc2ccccc2[nH]1 | 0.904 | 1.79 (inactive) | 0.078 | -0.0211 | 0.627 | 2.41 | 1.5 | 1.31 | 0.451 | 1.13
CO[C@H]1COC(=O)CC=C[C@H](C)[C@@H](NS(=O)(=O)c2ccc(C)cc2)COC(=O)CC=C[C@@H]1C | -0.498 | -0.38 (inactive) | -0.0436 | -0.151 | -0.0698 | -0.51 | 0.216 | 0.165 | 0.713 | -0.408
Cc1cc2c(nc1C)CCCN2CC(O)CN1CCN(C)CC1 (stereo not given) | -0.562 | 1.03 (inactive) | -0.0636 | -0.149 | 0.622 | 0.387 | 0.289 | 0.693 | 0.731 | 1.02
CCc1cc2c(nc1CC)CCN(CCC(C)=NOC[C@@H](O)[C@H]1O[C@@H]3OC(C)(C)O[C@@H]3[C@H]1O)C2 | 0.424 | 0.386 (inactive) | -0.0111 | -0.0891 | 0.213 | 0.421 | -0.0959 | 0.398 | 0.382 | 0.971
COCCCNC(=O)[C@@]1(CCS(=O)(=O)c2ccccc2)N=C(c2ccc(OCCCO)cc2)O[C@H]1c1ccccc1 | 0.533 | 0.164 (inactive) | 0.303 | 0.529 | 0.577 | 3 | 1.01 | 1.31 | -0.0021 | 0.261
COC(=O)C1=C(C)N(Cc2ccccc2)[C@]23O[C@](C(=O)OC)(C(=O)N2[C@@H]1c1ccccc1)[C@H]1CCOC(=O)[C@H]13 | 0.735 | 0.493 (inactive) | -0.0587 | -0.131 | 0.0198 | -0.12 | 0.21 | -0.0775 | 0.702 | 0.0349
CO[C@H]1COC(=O)[C@H](C)NC(=O)[C@@H](C)COC(=O)CC=C[C@@H]1C | -0.331 | 0.0462 (inactive) | -0.0391 | -0.192 | -0.336 | -0.851 | -0.0193 | 0.41 | 0.858 | 0.303
C[C@@H]1CC[C@H]2C(=O)O[C@H](COc3ccc(C(C)(C)C)cc3)CN2[C@H]1c1ccc(Br)cc1 | 0.673 | 0.458 (inactive) | -0.0716 | 0.0776 | -0.113 | -0.231 | 0.157 | -0.734 | 0.0828 | -0.212
COC(=O)[C@@]1(Cc2ccc(F)cc2)[C@H]2c3cc(C(=O)N(C)C)n(Cc4ccc(OC)c(OC)c4)c3C[C@H]2CN1C(=O)c1ccccc1 | 0.378 | 0.206 (inactive) | 0.194 | 0.265 | 0.866 | 0.383 | -0.253 | -0.309 | 0.106 | -0.189
COC(=O)[C@H](C)NC(=O)[C@@H](C)CO | 0.802 | 0.292 (inactive) | -0.105 | -0.103 | 0.516 | 1.15 | 0.531 | 1.03 | 0.0899 | 0.907
COC(=O)C1=CCC(c2cccc(Cl)c2)O1 (stereo not given) | 0.431 | 0.0018 (inactive) | -0.112 | -0.0907 | 0.483 | -0.21 | -0.201 | 0.137 | -0.667 | 0.247
CC(C)C[C@@H]1NC(=O)[C@H]2C[C@@H](C(=O)O)[C@@H](c3ccc(O)cc3)N2C1=O | 0.111 | -0.2 (inactive) | -0.0311 | -0.0586 | 0.419 | 0.666 | -0.79 | 0.62 | 0.51 | 0.684
C[C@@H]1C=CCC(=O)OC[C@H](C)C(=O)OC[C@H]2O[C@H]1C=C[C@H]2O | 0.411 | -0.18 (inactive) | 0.2 | -0.0795 | 0.116 | 0.544 | 0.0137 | 0.0768 | 0.458 | 0.227
COc1ccc(COC(=O)NN=C2C[C@@H](O)[C@@H](O)[C@@H]3[C@@H]4C(=O)N(Cc5ccc6c(c5)OCO6)C(=O)[C@@H]4CC[C@@H]23)cc1 | -0.152 | -0.463 (inactive) | 0.218 | 0.015 | -0.244 | 0.115 | 0.616 | -0.395 | -0.54 | -1.3
